# Measured values taken from PubChem BioAssay AID1508601 (ICCB-Longwood Screening Facility, Harvard Medical School, 2020).
# Where “and” joins values, the source holds several entries; their conditions need not be identical. Equal entries are not always repeated. Among all 5,700 compounds or so, about 85 (1%) were called active. No stated cut-off is given here; in the data, active means p53-positive nuclei above about 36% (passing the limit was not always enough); inactive means the rest. The list comes from a sample in which actives are over-represented; it also holds similar structures and randomly drawn compounds.
# Key:
# [1] = nuclear p53 accumulation, HPV+ cells – imaging, p53-positive nuclei imaging, 24 h, 48 h (AID 1508601); conditions: 24/48 h
# [2] = target: Cellular tumor antigen p53 (Homo sapiens) (UniProt P04637); test: as above; conditions: 24/48 h, stronger effect = higher value
# Cellular tumor antigen p53 (Homo sapiens), sequence (P04637 whole entry, looked up): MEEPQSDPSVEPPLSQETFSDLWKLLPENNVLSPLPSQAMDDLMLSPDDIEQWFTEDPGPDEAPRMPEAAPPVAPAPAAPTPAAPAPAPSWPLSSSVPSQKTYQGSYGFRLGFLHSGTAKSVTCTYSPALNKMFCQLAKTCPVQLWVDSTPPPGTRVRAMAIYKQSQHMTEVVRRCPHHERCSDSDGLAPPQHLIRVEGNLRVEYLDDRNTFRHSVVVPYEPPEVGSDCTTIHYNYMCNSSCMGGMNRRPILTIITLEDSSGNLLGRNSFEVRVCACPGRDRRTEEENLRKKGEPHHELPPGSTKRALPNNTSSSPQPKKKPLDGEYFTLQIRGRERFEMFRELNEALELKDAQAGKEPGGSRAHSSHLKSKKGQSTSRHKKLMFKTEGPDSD
# [3] = measured here: cell number at 24 h, concentration not given here
# [4] = measured here: cell number at 48 h, concentration not given here
# [5] = measured here: p53 positive nuclei at 24 h, concentration not given here
# [6] = measured here: cell number at 24 h, Library stock concentration: 3.33 mM
# [7] = measured here: cell number at 48 h, Library stock concentration: 3.33 mM
# [8] = Library stock concentration: 3.33 mM
# [9] = measured here: p53 positive nuclei at 24 h, Library stock concentration: 3.33 mM
# [10] = measured here: cell number at 24 h, Library stock concentration: 80 uM
# [11] = measured here: cell number at 24 h, Library stock concentration: 400 uM
# [12] = measured here: cell number at 24 h, Library stock concentration: 2 mM
# [13] = measured here: cell number at 24 h, Library stock concentration: 10 mM
# [14] = measured here: cell number at 48 h, Library stock concentration: 80 uM
# [15] = measured here: cell number at 48 h, Library stock concentration: 400 uM
# [16] = measured here: cell number at 48 h, Library stock concentration: 2 mM
# [17] = measured here: cell number at 48 h, Library stock concentration: 10 mM
# [18] = Library stock concentration: 80 uM
# [19] = Library stock concentration: 400 uM
# [20] = Library stock concentration: 2 mM
# [21] = Library stock concentration: 10 mM
# [22] = measured here: p53 positive nuclei at 24 h, Library stock concentration: 80 uM
# [23] = measured here: p53 positive nuclei at 24 h, Library stock concentration: 400 uM
# [24] = measured here: p53 positive nuclei at 24 h, Library stock concentration: 2 mM
# [25] = measured here: p53 positive nuclei at 24 h, Library stock concentration: 10 mM
smiles,measurement,setting,value
O=C(c1cn2cccnc2n1)N1CCCC(Cn2cc(C3CCCC3)nn2)C1 (stereo not drawn),"nuclei count, normalised",[1]; [3],84.5%
same,"nuclei count, normalised",[1]; [4],92.1%
same,"p53-positive nuclei, normalised",[2]; concentration not given here,-0.0576% (inactive)
same,"p53-positive nuclei, normalised",[2]; [5],-0.142%
C#C[C@]1(O)CCC2C3CCc4cc(O)ccc4C3CC[C@@]21C (stereo partly drawn),"nuclei count, normalised",[1]; [3],85.4%
same,"nuclei count, normalised",[1]; [4],37.7%
same,"p53-positive nuclei, normalised",[2]; concentration not given here,83% (active)
same,"p53-positive nuclei, normalised",[2]; [5],8.99%
C#C[C@@]1(O)CC[C@H]2[C@@H]3CCc4cc(O)ccc4[C@@H]3CC[C@@]21C,"nuclei count, normalised",[1]; [6],80.8%
same,"nuclei count, normalised",[1]; [7],66.7%
same,"p53-positive nuclei, normalised",[2]; [8],15.7% (inactive)
same,"p53-positive nuclei, normalised",[2]; [9],2.17%
C#C[C@]1(O)CC[C@@H]2[C@@H]3CCc4cc(O)ccc4[C@@H]3CC[C@@]21C,"nuclei count, normalised",[1]; [10],97.1%
same,"nuclei count, normalised",[1]; [11],108%
same,"nuclei count, normalised",[1]; [12],101%
same,"nuclei count, normalised",[1]; [13],72.9%
same,"nuclei count, normalised",[1]; [14],108%
same,"nuclei count, normalised",[1]; [15],108%
same,"nuclei count, normalised",[1]; [16],102%
same,"nuclei count, normalised",[1]; [17],30.5%
same,"p53-positive nuclei, normalised",[2]; [18],0.0565% (inactive)
same,"p53-positive nuclei, normalised",[2]; [19],0.0172% (inactive)
same,"p53-positive nuclei, normalised",[2]; [20],0.0704% (inactive)
same,"p53-positive nuclei, normalised",[2]; [21],76.1% (inactive)
same,"p53-positive nuclei, normalised",[2]; [22],-0.0527%
same,"p53-positive nuclei, normalised",[2]; [23],0.068%
same,"p53-positive nuclei, normalised",[2]; [24],0.0711%
same,"p53-positive nuclei, normalised",[2]; [25],6.02%
C#CCOc1ccc2c(c1)c(-c1ccc(C(C)C)cc1)nc(=O)n2C(C)C,"nuclei count, normalised","[1]; measured here: cell number at 24 h, Library stock concentration: 46 uM",104%
same,"nuclei count, normalised","[1]; measured here: cell number at 24 h, Library stock concentration: 278 uM",110%
same,"nuclei count, normalised","[1]; measured here: cell number at 24 h, Library stock concentration: 1.67 mM",104%
same,"nuclei count, normalised",[1]; [13],112%
same,"nuclei count, normalised","[1]; measured here: cell number at 48 h, Library stock concentration: 46 uM",101%
same,"nuclei count, normalised","[1]; measured here: cell number at 48 h, Library stock concentration: 278 uM",101%
same,"nuclei count, normalised","[1]; measured here: cell number at 48 h, Library stock concentration: 1.67 mM",97.6%
same,"nuclei count, normalised",[1]; [17],101%
same,"p53-positive nuclei, normalised",[2]; Library stock concentration: 46 uM,-0.166% (inactive)
same,"p53-positive nuclei, normalised",[2]; Library stock concentration: 278 uM,0.0283% (inactive)
same,"p53-positive nuclei, normalised",[2]; Library stock concentration: 1.67 mM,0.0841% (inactive)
same,"p53-positive nuclei, normalised",[2]; [21],-0.00718% (inactive)
same,"p53-positive nuclei, normalised","[2]; measured here: p53 positive nuclei at 24 h, Library stock concentration: 46 uM",-0.153%
same,"p53-positive nuclei, normalised","[2]; measured here: p53 positive nuclei at 24 h, Library stock concentration: 278 uM",-0.218%
same,"p53-positive nuclei, normalised","[2]; measured here: p53 positive nuclei at 24 h, Library stock concentration: 1.67 mM",-0.0911%
same,"p53-positive nuclei, normalised",[2]; [25],-0.218%
O=C(O)C=Cc1ccc(Cn2ccnc2)cc1,"nuclei count, normalised",[1]; [10],111%
same,"nuclei count, normalised",[1]; [11],104%
same,"nuclei count, normalised",[1]; [12],103%
same,"nuclei count, normalised",[1]; [6],103% and 107%
same,"nuclei count, normalised",[1]; [13],108%
same,"nuclei count, normalised",[1]; [14],108%
same,"nuclei count, normalised",[1]; [15],104%
same,"nuclei count, normalised",[1]; [16],103%
same,"nuclei count, normalised",[1]; [7],110% and 99.3%
same,"nuclei count, normalised",[1]; [17],103%
same,"p53-positive nuclei, normalised",[2]; [18],0.0181% (inactive)
same,"p53-positive nuclei, normalised",[2]; [19],0.0683% (inactive)
same,"p53-positive nuclei, normalised",[2]; [20],0.0233% (inactive)
same,"p53-positive nuclei, normalised",[2]; [8],-0.0503% (inactive) and -0.0965% (inactive)
same,"p53-positive nuclei, normalised",[2]; [21],-0.178% (inactive)
same,"p53-positive nuclei, normalised",[2]; [22],0.0685%
same,"p53-positive nuclei, normalised",[2]; [23],0.0107%
same,"p53-positive nuclei, normalised",[2]; [24],0.0098%
same,"p53-positive nuclei, normalised",[2]; [9],-0.252% and -0.232%
same,"p53-positive nuclei, normalised",[2]; [25],-0.12%
CCCCCCCCNC(=O)Cc1c(C)n(C(=O)c2ccc(Cl)cc2)c2ccc(OC)cc12,"nuclei count, normalised",[1]; [3],104%
same,"nuclei count, normalised",[1]; [4],112%
same,"p53-positive nuclei, normalised",[2]; concentration not given here,0.0988% (inactive)
same,"p53-positive nuclei, normalised",[2]; [5],-0.0319%
O=C1CCCc2occ(C(=O)N3CCc4[nH]nc(C5CCC5)c4C3)c21,"nuclei count, normalised",[1]; [3],110%
same,"nuclei count, normalised",[1]; [4],114%
same,"p53-positive nuclei, normalised",[2]; concentration not given here,-0.00738% (inactive)
same,"p53-positive nuclei, normalised",[2]; [5],-0.086%
OCCCCCNc1nccc(-c2cnn(-c3ccccc3F)c2)n1,"nuclei count, normalised",[1]; [3],112%
same,"nuclei count, normalised",[1]; [4],73.8%
same,"p53-positive nuclei, normalised",[2]; concentration not given here,0.562% (inactive)
same,"p53-positive nuclei, normalised",[2]; [5],-0.0884%
OCCCCCNc1nccc(-c2cnn(-c3ccc(F)cc3)c2)n1,"nuclei count, normalised",[1]; [3],103%
same,"nuclei count, normalised",[1]; [4],103%
same,"p53-positive nuclei, normalised",[2]; concentration not given here,-0.0141% (inactive)
same,"p53-positive nuclei, normalised",[2]; [5],0.508%
OCCCNc1cc(-c2ccnc(Nc3cccc(Cl)c3)n2)ccn1,"nuclei count, normalised",[1]; [10],46%
same,"nuclei count, normalised",[1]; [11],37.5%
same,"nuclei count, normalised",[1]; [12],37%
same,"nuclei count, normalised",[1]; [13],36.9%
same,"nuclei count, normalised",[1]; [14],28.8%
same,"nuclei count, normalised",[1]; [15],20.8%
same,"nuclei count, normalised",[1]; [16],22.2%
same,"nuclei count, normalised",[1]; [17],23.8%
same,"p53-positive nuclei, normalised",[2]; [18],75.9% (active)
same,"p53-positive nuclei, normalised",[2]; [19],41.8% (inactive)
same,"p53-positive nuclei, normalised",[2]; [20],16.5% (inactive)
same,"p53-positive nuclei, normalised",[2]; [21],8.11% (inactive)
same,"p53-positive nuclei, normalised",[2]; [22],23.9%
same,"p53-positive nuclei, normalised",[2]; [23],2.63%
same,"p53-positive nuclei, normalised",[2]; [24],2.24%
same,"p53-positive nuclei, normalised",[2]; [25],1.34%
NC(=Nc1ccc(F)cc1)NO,"nuclei count, normalised",[1]; [3],101%
same,"nuclei count, normalised",[1]; [4],95.3%
same,"p53-positive nuclei, normalised",[2]; concentration not given here,0.0683% (inactive)
same,"p53-positive nuclei, normalised",[2]; [5],-0.0286%
O=C(C=Cn1cnc(-c2cc(C(F)(F)F)cc(C(F)(F)F)c2)n1)N1CC(F)(F)C1,"nuclei count, normalised",[1]; [6],66.2%
same,"nuclei count, normalised",[1]; [7],53%
same,"p53-positive nuclei, normalised",[2]; [8],0.0748% (inactive)
same,"p53-positive nuclei, normalised",[2]; [9],-0.238%
O=C(O)CCC/C=C\C[C@H]1C(=O)C[C@@H](O)[C@@H]1/C=C/[C@@H](O)CCc1ccccc1,"nuclei count, normalised",[1]; [3],102%
same,"nuclei count, normalised",[1]; [4],107%
same,"p53-positive nuclei, normalised",[2]; concentration not given here,0.0806% (inactive)
same,"p53-positive nuclei, normalised",[2]; [5],0.0378%
